# Assay outcomes (PubChem BioAssay)
# FAS-TE inh: FAS thioesterase domain inhibitors, primary screen, biochemical, fluorescence intensity, uHTS; inhibition, % at 15 µM; AID 602261, 2012; actives 0.67% (n = 360,000); recombinant FAS-TE, OMFH fluorogenic substrate, fluorescence endpoint;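 active means compounds whose normalised, plate-corrected inhibition of enzyme fluorescence in the single-dose primary screen is 50% or more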;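 further: 0% = DMSO with enzyme and 100% = substrate without enzyme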
# ADAM17 inh: ADAM17 inhibitors, primary screen, biochemical, QFRET. inhibition, % at 6.95 µM. recombinant ADAM17, EDANS/DABCYL FRET peptide cleavage. AID 720648, 2013. actives 0.83% (n = 370,000). Disintegrin and metalloproteinase domain-containing protein 17 (Homo sapiens), P78536;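 active means inhibition above the mean of compounds lying between control limits plus 3 SD, set per campaign, cut at about 8.5% in these data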;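 further: 0% = DMSO-only wells as the low control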
# Target sequence (P78536 215-824 limits assumed): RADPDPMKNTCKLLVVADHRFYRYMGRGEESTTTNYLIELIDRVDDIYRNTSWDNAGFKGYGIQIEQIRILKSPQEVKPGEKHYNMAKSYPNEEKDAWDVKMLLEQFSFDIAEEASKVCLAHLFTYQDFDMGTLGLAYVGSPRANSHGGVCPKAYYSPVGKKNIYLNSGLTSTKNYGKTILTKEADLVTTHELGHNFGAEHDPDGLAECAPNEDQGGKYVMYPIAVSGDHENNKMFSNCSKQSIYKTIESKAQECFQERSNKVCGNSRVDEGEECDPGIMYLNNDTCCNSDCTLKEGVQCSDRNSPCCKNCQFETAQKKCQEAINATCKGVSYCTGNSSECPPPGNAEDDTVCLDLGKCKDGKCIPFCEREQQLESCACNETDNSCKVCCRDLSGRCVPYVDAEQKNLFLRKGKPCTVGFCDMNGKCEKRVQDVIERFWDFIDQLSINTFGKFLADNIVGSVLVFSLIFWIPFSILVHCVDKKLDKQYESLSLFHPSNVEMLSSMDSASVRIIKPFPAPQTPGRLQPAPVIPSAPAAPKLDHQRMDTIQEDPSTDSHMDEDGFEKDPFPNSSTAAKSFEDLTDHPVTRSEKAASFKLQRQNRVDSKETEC
# ADAM10 inh: human ADAM10 inhibitors, primary screen, biochemical, QFRET, HTS; Disintegrin and metalloproteinase domain-containing protein 10 (Homo sapiens), O14672; recombinant ADAM10, EDANS/DABCYL FRET peptide cleavage, 3 h; inhibition, % at 7 µM; actives 0.62% (n = 370,000);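 active means inhibition above a per-campaign cutoff equal to the mean of compounds falling between control-based bounds plus 3 SD, cut at about 20% in these data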;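 further: 0% = DMSO wells while the 100% control is not disclosed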
# NPR2 activator: human GC-B receptor activators, primary screen, HEK293 GC-B cells, cGMP TR-FRET, EC30 CNP | Atrial natriuretic peptide receptor 2 (Homo sapiens), P20594 | 0% at EC30 CNP, 100% saturating CNP | activation, % at 10 µM | actives 0.11% (n = 370,000) | AID 1920062, 2024;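 active means activation at 10 µM reaching about 35% in either raw or pattern-adjusted values, limit read from the data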
# NPR1 activator: GC-A stimulated cGMP production enhancers – HEK293 GC-A cells, cGMP TR-FRET, EC30 ANP, primary screen. actives 0.14% (n = 370,000). Atrial natriuretic peptide receptor 1 (Homo sapiens), P16066. 0% at EC30 ANP, 100% saturating ANP. activation, % at 10 µM; in the data active means activation above about 40%
# ADAM10 confirm: human ADAM10 inhibitors, confirmation, biochemical, QFRET, triplicate; shares compounds with ADAM10 inh; ADAM10 QFRET peptide cleavage, EDANS fluorescence; inhibition, % at 6.95 µM; actives 1% (n = 2,100);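 active means inhibition above about 20% chosen separately for each screening run, limit read from the data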;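 further: 0% = DMSO wells and 100% = marimastat wells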
# ADAM17 counter: ADAM17 inhibitors, counter-screen for ADAM10 exosite inhibitor project, biochemical, QFRET, high throughput. shares compounds with ADAM10 inh. ADAM17 QFRET peptide cleavage, EDANS fluorescence. inhibition, % at 6.95 µM. actives 0.5% (n = 2,100). AID 743214, 2013;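 active means mean triplicate inhibition above the solvent-only control wells' mean plus 3 SD, cut at about 12% in these data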;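 further: 0% = DMSO wells and 100% = marimastat wells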
# ADAM10 counter: ADAM10 inhibitors, counter-screen for ADAM17 exosite inhibitor project, biochemical, FRET, human ADAM10; shares compounds with ADAM17 inh; recombinant ADAM10, EDANS/DABCYL FRET peptide cleavage, 3 h; inhibition, % at 6.95 µM; actives 47% (n = 2,900);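 active means mean inhibition over the triplicate runs exceeds the activity threshold set in the earlier primary screen, cut at about 20% in these data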;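 further: 0% = DMSO wells and 100% = marimastat wells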
# ADAM17 confirm: ADAM17 inhibitors, hit retest, confirmation, biochemical, QFRET peptide cleavage; shares compounds with ADAM17 inh; recombinant ADAM17, EDANS/DABCYL QFRET peptide cleavage; inhibition, % at 6.95 µM; actives 65% (n = 2,900); AID 743257, 2014;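 active means mean inhibition across replicates above the hit cutoff set in the primary screen, cut at about 8.5% in these data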;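 further: 0% = DMSO wells and 100% = marimastat wells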
# Active calls of the source: *; . = not tested or not shown. The list is not random: actives were taken first. Their share in the collection is about 2%.
SMILES,FAS-TE inh,ADAM17 inh,ADAM10 inh,NPR2 activator,NPR1 activator,ADAM10 confirm,ADAM17 counter,ADAM10 counter,ADAM17 confirm
COc1ccc(-n2c(SCC(=O)NCC3CCCO3)nnc2-c2ccncc2)cc1 (centres undefined),.,2,2,5,2,.,.,.,.
CC(/C=C1\SC(=O)N(CC(=O)Nc2cccc(O)c2)C1=O)=C\c1ccccc1,20,13*,29*,-4,0,12,4,24*,15*
O=C(NCCc1c[nH]c2ccccc12)OCc1cn(Cc2c(F)cccc2F)nn1,.,0,5,4,2,.,.,.,.
CCCCC(=O)N[C@H]1CC[C@@]23CCCN2C(=O)CCC[C@H]3[C@H]1CCC,.,0,-3,-3,-4,.,.,.,.
CC(C)Oc1ccc(S(=O)(=O)N2CCCCC2)cc1NC(=O)C1=COCCO1,11,0,-1,4,12,.,.,.,.
CC[C@@H]1C(c2ccccc2)=NN(c2ccccc2)[C@H]1C(=O)N1CCOC1=O,4,-32,-123,1,-2,.,.,.,.
O=C1CC(N(CCc2ccccc2)C(=S)Nc2ccccc2)C(=O)N1c1ccc(Br)cc1 (centres undefined),39,17*,35*,-4,-6,8,4,46*,22*
CSc1ccccc1OCc1cc(C(=O)N2CCc3[nH]cnc3C2c2ccccn2)no1 (centres undefined),-6,11*,25*,4,-1,8,3,-1,2
COc1cc(C(O)c2nc(-c3ccc4ccccc4c3)cs2)ccc1F (centres undefined),32,23*,49*,-2,-1,11,3,22*,15*
CCOc1ccccc1C(=O)Nc1ccc2nc(C)[nH]c(=O)c2c1,.,-4,-20,-6,0,.,.,.,.
CN(Cc1ccccc1)C(=O)Cn1nnc(-c2ccccc2)c1COc1ccc2ccccc2c1,19,20*,34*,2,-3,8,2,25*,16*
O=C(COC(=O)c1ccco1)Nc1ccccc1[N+](=O)[O-],-3,-5,-8,2,0,.,.,.,.
COc1ccc(C2=Nc3ccccc3NC(=O)C2N(C(=O)c2ccnc3ccccc23)c2ccccc2)cc1 (centres undefined),16,17*,33*,-10,-10,3,1,21*,15*
C/C(CC(=O)Nc1ccc([N+](=O)[O-])cc1)=N/NC(=O)C1C2CCCCC21 (centres undefined),41,0,6,-3,-3,.,.,.,.
Nc1n[nH]c(N)c1N=Nc1cccc(F)c1,-4,1,5,3,8,.,.,.,.
O=C(Nc1cc(Cl)cc(Cl)c1)c1cccc(OC(F)F)c1,38,12*,27*,-8,5,7,2,23*,13*
C[C@H]1CCCN1c1cccc2c1S(=O)(=O)N1CC[C@@H](C1)O2,.,-4,-1,4,-2,.,.,.,.
O=C(c1ccoc1)N1CCC2(CC1)Oc1ccc(Cl)cc1C(=O)C21CC(c2ccc(Cl)cc2)=NO1 (centres undefined),14,-5,-4,-4,-1,.,.,.,.
C=CCC[C@@H](Cc1ccc(F)cc1)C(=O)OC[C@@H]1CCCN1C(=O)[C@H](CC=C)CC(=O)N[C@H](CO)Cc1ccccc1,32,9.4*,27*,-6,3,0,0,28*,12*
COc1ccc(S(=O)(=O)N(CC(=O)Nc2ccc(S(=O)(=O)N3CCOCC3)cc2)Cc2ccc(F)cc2)cc1,32,9.4*,32*,3,-6,7,2,41*,16*
CC(C)(C)OC(=O)C(Cc1ccc(OC(C)(C)C)cc1)NC(=O)CNC(=O)OCc1ccccc1 (centres undefined),20,13*,25*,1,-5,-1,0,15,8
CN=C1S/C(=C/c2cc(C)n(-c3ccc(Cl)cc3F)c2C)C(=O)N1C,.,-4,-2,-26,-20,.,.,.,.
CC(=O)CC[C@@H]1CC[C@]2(CCCN(C(=O)C3CCCC3)C2)O1,.,-3,-5,-2,2,.,.,.,.
C=CC[C@@H](CC(=O)N(CCO)Cc1ccccc1)C(=O)NC[C@H](OC(=O)[C@@H](CC=C)Cc1ccc(F)cc1)c1ccccc1,24,13*,26*,-13,-11,7,2,34*,19*
O=C1[C@@H]2[C@H](Cc3ccc(O)cc3)N[C@]3(C(=O)Nc4ccccc43)[C@@H]2C(=O)N1c1ccc(F)cc1,-1,2,-4,-2,0,.,.,.,.
SMILES,FAS-TE inh,ADAM17 inh,ADAM10 inh,NPR2 activator,NPR1 activator,ADAM10 confirm,ADAM17 counter,ADAM10 counter,ADAM17 confirm
CCN(CC)S(=O)(=O)c1ccc(NC(=O)COC(=O)CCc2cc(OC)c(OC)c(OC)c2)cc1,6,11*,28*,0,-4,6,1,5,3
CC(C)N1Cc2nnn(Cc3ccccc3)c2-c2cc(F)ccc2S1(=O)=O,.,0,6,-1,-2,.,.,.,.
C=CCCC1CN(Cc2ccc(OC)cc2)S(=O)(=O)c2c(cccc2Sc2ccc(OC)c(OC)c2)O1 (centres undefined),.,3,6,-3,-4,.,.,.,.
COc1ccc(C(CCOC(=O)Oc2ccccc2)c2cc(OC)cc(OC)c2)cc1 (centres undefined),.,7,15,2,-2,.,.,.,.
Cc1noc(C)c1COc1ccc(C(=O)OCC(=O)Nc2cccc(S(=O)(=O)N3CCOCC3)c2)cc1,19,11*,25*,1,-5,3,0,29*,13*
Cc1ccc(NC(=O)CN(Cc2ccco2)Cc2ccccc2O)cc1C,21,14*,28*,-7,-2,4,1,30*,14*
OC[C@@H]1CN(Cc2ccc(-c3ccccc3)cc2)C[C@H](n2cnc3c(NCc4ccc(F)cc4)ncnc32)O1,19,8.9*,23*,-7,-9,6,4,29*,18*
